Hit rate of the full screen: of about 320,000 compounds, about 22,000 (6.9%) were called active. Where a call stands in place of a potency, no number is given. Roughly 27% stayed inconclusive and do not appear here. Calls follow the shape of the dose curve; as a rule, active = well fitted inhibition curve with a large enough effect; inconclusive = small, poorly fitted or top-dose-only effect, or another doubt; inactive = no such curve, though single readings can be large or run the other way. This excerpt belongs to a sample that is enriched for actives.
Test: Primary qHTS for delayed death inhibitors of the malarial parasite plastid, 96 hour incubation
Details: P. falciparum luciferase reporter growth; series mostly up to 28.7 µM
Procedure, shortened: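 P. falciparum expressing integrated firefly luciferase, in erythrocytes at 2% hematocrit, 0.05% parasitemia, incubated with compounds 96 h at 37 C, 5% CO2. Growth inhibition read as loss of luminescence; two-generation exposure targets delayed-death apicoplast inhibitors.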
Potency is read from the fitted curve at half-maximal effect.

Row | Compound | Potency
1 | Cc1nc2cc3c(cc2s1)OCO3 | inactive
2 | COC(=O)c1ccc(NC(=O)CSc2nnc(C3CC3)n2C)cc1 | inactive
3 | O=C(Nc1ccccc1Cl)Nc1cccc2cccnc12 | inactive
4 | COc1ccc(CN(C)C(=O)Cc2c[nH]c3ccccc23)c(OC)c1OC | inactive
5 | CC(=O)Nc1cccc(C(=O)OCC(=O)Nc2nnc(-c3ccccc3)o2)c1 | inactive
6 | CC(Sc1nnc(-c2ccccc2F)n1C1CC1)C(N)=O (stereo not given) | inactive
7 | O=S(=O)(Nc1ccccc1Cl)c1cccc2nsnc12 | inactive
8 | COc1ccc(C(=O)OCC(=O)Nc2cccc(C(C)=O)c2)cc1OC | inactive
9 | CC(C)CNS(=O)(=O)c1ccc(C(=O)Nc2ccc3c(c2)OCO3)cc1 | inactive
10 | CC(=O)NS(=O)(=O)c1ccc(NC(=O)/C=C/c2ccccc2Cl)cc1 | inactive
11 | CCOc1ccc2c(c1)c(=O)c(S(=O)(=O)c1ccc(C)cc1)cn2CC | inactive
12 | COc1cc(OC)cc(C(=O)NCC(=O)N2CCCCCCC2)c1 | inactive
13 | COc1ccc(C(=O)OCC(=O)c2ccc(C)c(S(=O)(=O)N3CCOCC3)c2)cc1OC | inactive
14 | CCNC(=O)CC1C(=O)N(c2ccc(OC)cc2)C(=O)N1CCOC (stereo not given) | inactive
15 | O=C(O)CCn1c(O)c(C=C2N=c3ccccc3=N2)sc1=S | 4.65 µM (active)
16 | COc1ccc(NC(=O)CN(C)C(=O)CNC(=O)C2CCCCC2)cc1 | inactive
17 | Cc1ccc(NC(=O)Cc2nc(COC(=O)C(C)NS(=O)(=O)c3ccc(C)cc3)cs2)cc1 (stereo not given) | inactive
18 | Cc1ccc(NC(=O)Cn2c(C)csc2=O)cc1 | inactive
19 | CN(C(=O)CC1C(=O)NCCN1Cc1ccc(F)cc1Cl)C1CCCCC1 (stereo not given) | inactive
20 | COc1ccc(C(=O)NCCSc2ccccc2C)cc1 | 3.29 µM (active)
21 | CCOC(=O)c1nnn(-c2nonc2OC)c1-c1ccccc1 | inactive
22 | COc1cc(/C=N/NC(=O)CNC(=O)c2ccncc2)ccc1OC(C)=O | inactive

Row | Compound | Potency
23 | CCCCn1c(N)c(N(CC(C)C)C(=O)CSc2ccc([N+](=O)[O-])cc2)c(=O)[nH]c1=O | inactive
24 | c1ccc(COc2nsnc2N2CCOCC2)cc1 | inactive
25 | O=C(COc1ccc(Cl)cc1)NCCS(=O)(=O)N1CCN(c2ccc(F)cc2)CC1 | inactive
26 | O=C1CC(c2cccc(Br)c2)C2=C(CCCC2=O)N1 (stereo not given) | inactive
27 | COCCn1c(N)c(NCc2ccccc2)c(=O)[nH]c1=O | inactive
28 | CCOc1ccc(NC(=O)COC(=O)C2CCC(=O)N2)c([N+](=O)[O-])c1 (stereo not given) | inactive
29 | COc1cccc(C(=O)OCc2cc(=O)oc3c(C)c(C)ccc23)c1OC | inactive
30 | Cc1cc(C)c2c(-n3cccc3)c(C(=O)NNS(=O)(=O)c3ccc(F)cc3)sc2n1 | inactive
31 | Cc1cccc(NC(=O)c2ccc3c(=O)n(CC4CCCO4)c(=S)[nH]c3c2)c1 (stereo not given) | inactive
32 | COC(=O)c1ccc(N2CCOCC2)c(NC(=O)c2ccc(Br)o2)c1 | inactive
33 | CCCn1c(N)c(N(CCOC)C(=O)C2CCCC2)c(=O)[nH]c1=O | inactive
34 | O=C(CS(=O)(=O)c1cn(Cc2cccc(F)c2)c2ccccc12)N1CCCCC1 | inactive
35 | Cc1nc(N)sc1N=Nc1c(C)n(C)n(-c2ccccc2)c1=O | inactive
36 | Cc1ccc(NS(=O)(=O)c2ccc(N/N=C/c3ccccc3OCC(=O)O)c([N+](=O)[O-])c2)c(C)c1 | 9.28 µM (active)
37 | O=C(CN(CC1CCCO1)C(=O)CNS(=O)(=O)c1ccc(F)cc1)NCc1ccco1 (stereo not given) | inactive
38 | Cn1c(-c2ccc(F)cc2)cc2onc(-c3ccccc3Cl)c2c1=O | inactive
39 | COc1cccc(C(=O)NNC(=O)/C=C/c2ccccc2)c1 | inactive
40 | COc1ccccc1OCC(O)CN1CCOCC1 (stereo not given) | inactive
41 | Cc1c(NC(=O)C(C)Oc2cccc(Cl)c2)c(=O)n(-c2ccccc2)n1C (stereo not given) | inactive
42 | CCOC(=O)CN(Cc1ccc(OC)c(OC)c1)S(=O)(=O)c1ccc(OC)cc1 | 9.28 µM (active)
43 | CC[C@]1(O)CC2CN(CCc3c([nH]c4ccccc34)[C@@](C(=O)OC)(c3cc4c(cc3OC)N(C=O)[C@H]3[C@@](O)(C(=O)OC)[C@H](OC(C)=O)[C@]5(CC)C=CCN6CC[C@]43[C@@H]65)C2)C1 (stereo not given in full) | 0.262 µM (active)
44 | O=C(/C=C/c1ccc2c(c1)OCCO2)c1ccc(O)cc1 | inactive

Row | Compound | Potency
45 | COc1ccc(COC(=O)c2ccc(Cl)c(S(=O)(=O)N3CCOCC3)c2)cc1F | 14.7 µM (active)
46 | O=C(c1ccc[nH]c1=S)N1CCN(S(=O)(=O)c2ccc(Br)cc2Cl)CC1 | inactive
47 | COc1cccc(-c2cc(C(=O)N3CCN(c4ccccc4OC)CC3)no2)c1 | inactive
48 | COc1cc(NC(=O)CCNC(=O)Cn2ccc3ccccc3c2=O)cc(OC)c1OC | inactive
49 | CC1CCN(C(=S)NC(=O)c2ccccc2Br)CC1 | inactive
50 | O=C(Cn1cnc2ccccc21)Nc1ccccc1-c1ccccc1 | inactive
51 | CCN1C(=O)[C@H]2[C@@H](c3ccc(SC4CCCCC4)c(OC)c3)N[C@@](Cc3ccccc3)(C(=O)OC)[C@H]2C1=O | inactive
52 | Cc1ccc(CN2CC(C(=O)NNC(=O)Cn3ccc(C(F)(F)F)n3)CC2=O)cc1 (stereo not given) | inactive
53 | CCN1CCN(C(=O)c2ccc(CN(c3ccc(C)c(C)c3)S(C)(=O)=O)cc2)CC1 | 10.4 µM (active)
54 | c1ccc(-c2cc3c(NCC4COc5ccccc5O4)ncnc3s2)cc1 (stereo not given) | 10.4 µM (active)
55 | CCCN1CCn2c3c(c4cc(Br)ccc42)CCCC31 (stereo not given) | 1.85 µM (active)
56 | CC(=O)N/C(=C\c1ccc(F)cc1)C(=O)NC(Cc1ccccc1)C(=O)O (stereo not given) | inactive
57 | CCn1c(=O)c([N+](=O)[O-])c(NCc2ccc3c(c2)OCO3)c2ccccc21 | inactive
58 | COc1cc(/C=C/CO)cc(OC)c1O[C@@H]1O[C@H](CO)[C@@H](O)[C@H](O)[C@H]1O | inactive
59 | O=C(C[n+]1ccccc1)N/N=C/c1ccc(O)cc1 | inactive
60 | O=C(CN1CCN(C2CCS(=O)(=O)C2)CC1)N1N=C(c2ccc(Cl)cc2)CC1c1ccco1 (stereo not given) | inactive
61 | CCc1c(C)nc(N)n2c(SCC(=O)NC3CCCCC3)nnc12 | inactive
62 | CSc1ccc(C(=O)C2CCCN(C(=O)c3ccc(C)nc3)C2)cc1 (stereo not given) | inactive
63 | CCOc1cccc(NC(=O)C2CCCN(S(=O)(=O)c3ccc(OC)cc3)C2)c1 (stereo not given) | inactive
64 | Cc1ccc(S(=O)(=O)Nc2nc(N)n(-c3ccccc3)n2)cc1 | inactive
65 | CCCOc1ccc(N/C=C/C(=O)C(C)(C)C)cc1 | inactive
